In the library only some 19% were active in any assay of this set; here they are far more common.
HT1080NT lethal: kills 2HG-producing HT-1080-NT fibrosarcoma cells. HT-1080-NT fibrosarcoma viability, CellTiter-Glo ATP luminescence, 48 h. Potency, µM (doses to about 46.1 µM), for inactives: top-dose activity, negative = less viability, actives largely listed as cytotoxic. 1.6% of 360,000 active. AID 686970;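 note: NT is the 2HG producing partner of a matched IDH1 knockdown line; 0% = DMSO-treated cells and -100% = media-only wells without cells; nearly all actives have a fitted effect of over 55% in size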
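Toxicity toward the 2HG-producing NT line was scored as %Activity, normalised to DMSO and no-cell wells, from CellTiter-Glo luminescence after 48 hours' treatment.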
TDP1 cell noCPT: qHTS for Inhibitors of human tyrosyl-DNA phosphodiesterase 1 (TDP1): qHTS in cells in absence of CPT | DT40 Tdp1-/- hTDP1 cells, no CPT, ATP luminescence, 48 h | Potency, µM (doses to about 46.2 µM), for the others: top-dose activity change, negative = growth inhibition, usual class: inhibitors | 15% of 420,000 active | AID 686978, 2013; note: nearly all actives have a fitted effect of over 55% in size
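No-CPT arm: Tdp1-/-;hTDP1 DT40 cells (400/well) plus compounds, incubated ≥48 hr at 37 °C. Readout CellTiter-Glo luminescence.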
HT1080 IDH1KD tx: toxicity to HT-1080 IDH1 knockdown cells (counter line). HT-1080 IDH1 knockdown viability, ATP luminescence, 48 h. Potency, µM (doses to about 46.1 µM), for inactives: top-dose activity, negative = toxicity, actives largely listed as cytotoxic. 2% of 360,000 active;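 note: 0% = DMSO wells and -100% = cell-free medium wells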
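Assay cells: HT-1080 with IDH1 knockdown, 750 per well, RPMI/5% FBS. Exposure: 48 h at 37 °C following 2 h pre-incubation. Read: CellTiter-Glo luminescence; fitted concentration-response, curve class assigned.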
KB-V1 MDR tox: KB-V1 MDR subline cytotoxicity. KB-V1 MDR cells viability, CellTiter-Glo, 72 h. Potency, µM (titrated, usually from 46.1 µM), actives largely listed as cytotoxic. 3.4% of 400,000 active; note: nearly all actives have a fitted effect of over 60% in size
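KB-V1 cells (P-gp-expressing MDR subline of KB-3-1) in phenol-red-free DMEM with 10% FBS were exposed to library compounds over a concentration series for 72 h at 37 degrees C. Viability read by CellTiter-Glo luminescence; concentration-effect curves fitted after normalization.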
KB-3-1 tox: kills parental KB-3-1 adenocarcinoma cells | KB-3-1 viability, CellTiter-Glo ATP luminescence, 72 h | 1.4% of 400,000 active | AID 1347075 | Potency, µM (top dose mostly 46.1 µM), hits mostly cytotoxic; note: nearly all actives have a fitted effect of over 60% in size
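Cytotoxicity in the drug-sensitive parental line KB-3-1 was scored as loss of CellTiter-Glo luminescence following 72 h incubation with compound. Values come from curve fitting of normalized concentration-response data.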
TDP1 cell CPT: growth inhibition of DT40 Tdp1-/-;hTDP1 cells with camptothecin (screen for TDP1 inhibitors); Potency, µM (series often up to 46.2 µM), inactives show at the top dose activity change, negative = growth inhibition, actives largely listed as inhibitors; AID 686979; 12% of 420,000 active; chicken DT40 Tdp1-/-;hTDP1 cells + 20 nM CPT, ATP luminescence, 48 h; note: nearly all actives have a fitted effect of over 55% in size
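Chicken DT40 Tdp1-/- cells stably complemented with human TDP1 were seeded at 400 cells/well in medium containing 20 nM camptothecin, exposed to pin-transferred compounds, and grown at 37 °C for at least 48 hr. Viability was read as ATP luminescence.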
* marks the source's active call; other numbers are inactive results; i = inactive; u = inconclusive; x = no result shown; [ ] = remark or other dose. Calls come from the whole dose curve; as a rule, active = well fitted curve in the direction sought with a large enough effect; inconclusive = small, poorly fitted or top-dose-only effect, or another doubt; inactive = no such curve, though single readings can be large; an effect the other way counts as inactive or inconclusive. Unless noted, % is set by controls: 0 for no effect and ±100 for the full control effect; potency is the fitted concentration of half-maximal effect.

SMILES	HT1080NT lethal	TDP1 cell noCPT	HT1080 IDH1KD tx	KB-V1 MDR tox	KB-3-1 tox	TDP1 cell CPT
CCCCCCc1cc2cc(S(=O)(=O)c3ccc(F)c(Cl)c3)c(=O)oc2cc1O	16.4µM*	7.31µM*	u	14.6µM*	i	5.8µM*
O=C(NCc1nnc(SCC(=O)N2CCCCCC2)o1)c1ccccc1F	2.4%	14.0%	11.8%	i	i	9.4%
CC(NC(=O)CSc1nc(C2CC2)n(-c2ccccc2)n1)c1ccco1 (stereo not given)	0.4%	u	2.7%	13µM*	i	u
COc1ccc(-c2ccc(C3C(C#N)=C(N)Oc4n[nH]c(C)c43)o2)cc1 (stereo not given)	u	20.6µM*	u	i	i	20.6µM*
CCc1noc(C)c1C(=O)Nc1ccccc1C(C)(C)C	6.7%	12.0%	8.7%	i	i	10.1%
CSc1cccc(NC(=S)NC(=O)CCc2ccccc2)c1	-17.1%	-6.1%	-20.3%	u	u	u
Cc1cc2c3c([nH]c2cc1S(=O)(=O)N1CCC2(CC1)OCCO2)CC(C)(C)CC3=O	-27.8%	-58.3%	-5.5%	i	i	u
CS(=O)(=O)N1CCCC(c2nc(-c3ccc(S(=O)(=O)NCc4ccccc4)cc3)no2)C1 (stereo not given)	u	10.3µM*	u	3.26µM*	u	13µM*
COc1ccc(-c2nnc(SCC(=O)Nc3cccc(Cl)c3)o2)cc1	u	-3.6%	-29.6%	16.4µM*	u	-25.7%
CCCOc1ccccc1C1NC(=O)NC(C)=C1C(=O)OCc1ccccc1 (stereo not given)	u	u	u	20.6µM*	i	23.1µM*
Cc1onc(-c2c(Cl)cccc2Cl)c1C(=O)c1ccccc1	-2.4%	20.6µM*	-8.2%	i	i	23.1µM*
COc1ccc(CC(=O)Nc2cccc(C(C)=O)c2)cc1S(=O)(=O)N1CCOCC1	13.0%	4.0%	10.8%	u	u	-1.6%
C=CCOc1ccc(C=Nc2ccc(Cl)cc2)c(O)c1	0.9%	1.7%	1.4%	i	i	-4.3%
FC(F)(F)c1ccc(CN2CCCCCC2)cc1	7.2%	8.2%	26.1%	i	i	0.3%
CC(C)c1cc(Br)ccc1OCCN1C(=O)NC(C)(C)C1=O	-9.1%	-13.9%	-8.9%	i	i	-22.8%
CN(C)c1ccc(C(=O)C(=O)N2CCN(c3ccccc3)CC2)cc1	19.9%	u	15.7%	i	i	u
CN(C)C(=O)c1ccc(-c2ccc3ncnc(NCc4cccs4)c3c2)cc1	x	-24.7%	x	x	x	-28.0%
CC(C)c1ccccc1-n1c(SCC(=O)N2CCc3ccccc3C2)nc2ccccc2c1=O	-19.2%	23.1µM*	u	i	u	u
O=C1NC(=S)S/C1=C\c1ccc(SCc2ccccc2)o1	-13.1%	u	-16.0%	u	u	-15.9%
O=C1/C(=C/c2ccccc2)SC(=S)N1C1CCS(=O)(=O)C1 (stereo not given)	7.5%	u	9.5%	i	u	23.1µM*
CC(C)c1ccc(NC2CCCN(C(=O)CCN3CCCC3=O)C2)cc1 (stereo not given)	15.6%	-1.9%	17.5%	i	i	0.6%
CCc1ccc(C2C3=C(CCCC3=O)OC3=C2C(=O)CCC3)cc1	0.7%	3.1%	-3.5%	i	i	-15.1%
N/C(=N\OC(=O)c1ccc(Cl)c(Cl)c1)c1ccccn1	12.6%	-11.0%	u	i	i	-23.8%
CC1c2ccccc2N(S(=O)(=O)c2ccccc2)C1C (stereo not given)	u	23.1µM*	u	i	i	u
CCOC(=O)c1cc(-c2ccc(OC)cc2)n(CCC(=O)NC2CCC(C)CC2)c1C (stereo not given)	x	23.1µM*	x	x	x	16.4µM*
SMILES	HT1080NT lethal	TDP1 cell noCPT	HT1080 IDH1KD tx	KB-V1 MDR tox	KB-3-1 tox	TDP1 cell CPT
OCC1CCCN(c2nc3cc4c(cc3cc2CNCc2cccc(C(F)(F)F)c2)OCO4)C1 (stereo not given)	x	-16.9%	x	x	x	-3.9%[9.04 µM]
CCCCCC(=O)Nc1ccc(C(=O)CN2C(=O)NC3(CCCCCC3)C2=O)cc1	-28.5%	3.66µM*	-4.5%	i	u	5.8µM*
Cc1ccc(NC(/C=C/N(C)C)=C/C(=O)C(F)(F)F)c(C)c1	-25.5%	16.4µM*	-16.7%	i	i	16.4µM*
CCOC(=O)c1ccccc1NS(=O)(=O)c1c(-c2ccc(C)cc2)csc1C(=O)OC	x	5.8µM*	x	i	u	6.51µM*
O=C(O)C1CCC[C@@H]2[C@@H]3CC(CN12)[C@@H]1CCCCN1C3 (stereo not given in full)	x	-20.8%[9.04 µM]	x	x	x	-27.4%[9.04 µM]
COc1ccc(N(C)C(=O)c2ccc3nc(-c4ccccc4)c(-c4ccccc4)nc3c2)cc1	-23.7%	18.4µM*	-18.7%	20.6µM*	u	u
FC(F)(F)c1cc(CO[C@@H]2CCCN[C@@H]2c2ccccc2)cc(C(F)(F)F)c1	u	13µM*	23.1µM*	i	i	u
CCOCCn1ccc2c(OCC(=O)Nc3cc(C)cc(C)c3)cccc2c1=O	x	u	x	i	i	-29.8%
Cc1cc(NCCCN2CCOCC2)n2nc(C)c(-c3ccccc3)c2n1	-23.8%	16.4µM*	-21.6%	u	u	16.4µM*
COc1ccc(CCNC(=O)c2ccc3c(Cl)c4c(nc3c2)CCCC4)cc1OC	x	4.11µM*	x	i	i	14.6µM*
CCOc1ccc(NC(=S)NNC(=O)c2ccc(Br)cc2)cc1	14.2%	u	9.8%	u	i	-9.0%
Cc1cccc(NC(=O)N2CCc3c(sc4c3CCCC4)C2c2ccc(F)cc2)c1 (stereo not given)	x	16.4µM*	x	u	i	u
CCc1[nH]c(C(=O)O)c(C)c1C(=O)OC	7.8%	0.0%	-1.7%	i	i	-1.6%

Bioassay records: PubChem, National Center for Advancing Translational Sciences (NCATS)
